Dicer inh – inhibitors of human Dicer processing of pre-microRNA; cat-ELCCA pre-miR-21 Dicer processing, chemiluminescence; stronger effect = higher value; actives 6% (n = 47,000); z-score at 25 µM; AID 1347074; in the data active means z-score above about 3, passing the limit was not always enough;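 further: plate controls were vehicle for no effect and no enzyme for full effect; higher signal means more uncleaved substrate so more Dicer inhibition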
Target sequence (Q9UPY3 whole entry, looked up): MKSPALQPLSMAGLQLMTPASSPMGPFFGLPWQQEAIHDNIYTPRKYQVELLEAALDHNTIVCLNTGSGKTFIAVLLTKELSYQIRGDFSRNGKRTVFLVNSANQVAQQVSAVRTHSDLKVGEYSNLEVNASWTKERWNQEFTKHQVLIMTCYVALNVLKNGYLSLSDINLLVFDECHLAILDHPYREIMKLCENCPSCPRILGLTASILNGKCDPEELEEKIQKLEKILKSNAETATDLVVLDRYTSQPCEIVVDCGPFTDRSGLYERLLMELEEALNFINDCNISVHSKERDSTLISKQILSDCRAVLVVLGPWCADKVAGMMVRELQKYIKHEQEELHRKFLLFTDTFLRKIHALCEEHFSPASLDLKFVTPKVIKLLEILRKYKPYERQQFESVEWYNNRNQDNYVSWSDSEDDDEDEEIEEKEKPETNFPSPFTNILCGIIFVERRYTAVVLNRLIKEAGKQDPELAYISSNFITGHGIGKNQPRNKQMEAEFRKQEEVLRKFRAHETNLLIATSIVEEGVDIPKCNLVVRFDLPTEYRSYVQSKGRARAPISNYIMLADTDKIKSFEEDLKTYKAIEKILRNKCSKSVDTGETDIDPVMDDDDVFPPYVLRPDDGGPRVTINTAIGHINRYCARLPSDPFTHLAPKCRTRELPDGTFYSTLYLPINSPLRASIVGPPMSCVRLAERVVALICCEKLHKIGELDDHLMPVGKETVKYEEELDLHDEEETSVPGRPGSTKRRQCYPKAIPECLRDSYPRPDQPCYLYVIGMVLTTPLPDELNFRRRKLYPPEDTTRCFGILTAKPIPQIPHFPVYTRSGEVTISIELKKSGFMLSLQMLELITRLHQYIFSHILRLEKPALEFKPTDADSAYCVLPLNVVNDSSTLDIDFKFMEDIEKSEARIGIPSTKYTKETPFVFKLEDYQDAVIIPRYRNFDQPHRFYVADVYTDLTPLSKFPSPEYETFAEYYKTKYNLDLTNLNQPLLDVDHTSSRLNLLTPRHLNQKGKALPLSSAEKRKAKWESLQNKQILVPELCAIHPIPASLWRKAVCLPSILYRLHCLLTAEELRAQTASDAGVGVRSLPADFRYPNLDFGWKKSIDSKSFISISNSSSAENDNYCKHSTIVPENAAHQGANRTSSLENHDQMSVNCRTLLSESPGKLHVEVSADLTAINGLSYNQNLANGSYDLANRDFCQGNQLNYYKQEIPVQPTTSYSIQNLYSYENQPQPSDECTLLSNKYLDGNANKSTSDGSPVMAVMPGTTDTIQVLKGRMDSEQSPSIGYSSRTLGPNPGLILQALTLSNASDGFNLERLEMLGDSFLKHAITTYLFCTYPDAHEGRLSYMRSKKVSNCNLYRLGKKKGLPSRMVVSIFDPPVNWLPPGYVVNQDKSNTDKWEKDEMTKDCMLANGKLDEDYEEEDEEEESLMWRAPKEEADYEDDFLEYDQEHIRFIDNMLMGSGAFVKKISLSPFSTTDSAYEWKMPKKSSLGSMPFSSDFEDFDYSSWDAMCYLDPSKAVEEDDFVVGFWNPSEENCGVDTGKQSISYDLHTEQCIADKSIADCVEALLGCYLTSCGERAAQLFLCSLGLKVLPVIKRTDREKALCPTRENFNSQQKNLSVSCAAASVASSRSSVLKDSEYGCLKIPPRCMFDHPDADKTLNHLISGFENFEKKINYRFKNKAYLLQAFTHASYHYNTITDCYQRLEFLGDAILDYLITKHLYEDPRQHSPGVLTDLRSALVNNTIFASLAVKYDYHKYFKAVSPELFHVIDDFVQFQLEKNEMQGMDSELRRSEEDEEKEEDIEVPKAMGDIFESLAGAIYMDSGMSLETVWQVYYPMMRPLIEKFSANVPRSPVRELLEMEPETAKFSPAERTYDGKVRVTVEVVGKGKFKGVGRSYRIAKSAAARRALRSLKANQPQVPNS
Numbers without * were called inactive. The sample as a whole holds a higher share of hits than the screen did.

SMILES | Dicer inh
O=C(O)Cn1c2ccccc2c2nc3ccccc3nc21 | -1.6
COC(=O)c1sc(-c2ccc(Cl)cc2)cc1NC(=O)Nc1cccs1 | 3.4*
O=C(OCc1ccccc1)C1=NNC2(CC(=O)N(c3cccc(Br)c3)C2=O)C1 (centres undefined) | 0.72
Cn1c(=O)n(C)c2cc(S(=O)(=O)N3CCCC3)ccc21 | 3.5*
Cc1ccc(S(=O)(=O)Nc2cc(C(C)C)c(O)c(Cl)c2C)cc1 | 3.2*
CCN(CC)C(=O)Cn1cnc2sc(C(=O)N3CC(C)CC(C)C3)c(C)c2c1=O (centres undefined) | -0.67
CCc1ccc(C2C(C(=O)OC)=C(C)NC3=C2C(=O)CCC3)s1 (centres undefined) | -0.98
CC(C)(C)Nc1nc(Oc2ccc(=O)n(-c3ccccc3)n2)nc(N2CCOCC2)n1 | -0.55
O=c1ccc2c(-c3ccccc3)c3ccc(O)cc3oc-2c1 | 3.1*
COc1ccc(S(=O)(=O)Nc2nnc(C(C)C)s2)cc1 | 0.14
N#Cc1cccnc1N1CCN(C(=O)Nc2ccccc2)CC1 | 2.8
Cc1ccc(Cn2nc3n(c2=O)-c2ccccc2OC3)cc1 | -1.6
O=C(NCc1ccco1)C1CC(c2ccc(Cl)cc2)=NO1 (centres undefined) | 1.6
CCNC(=O)N(Cc1ccc(Cl)cc1)Cc1cccnc1 | 0.39
CC(=O)Nc1ccc2nc(-c3ccc(-c4nc5ccc(NC(C)=O)cc5[nH]4)cc3)[nH]c2c1 | -1
O=C(/C=C/c1cccs1)NC(=S)N1CCOCC1 | -0.94
CCCn1c2ccccc2c2ccccc21 | 0.02
COCCN1CNc2c(c(=O)n(C)c(=O)n2C)C1 | 3.5*
CCOC(=O)c1c(COc2ccccc2)oc2ccc(O)cc12 | 1.5
CSc1nn(-c2ccccc2)cc1/C(N)=N/OC(=O)Nc1ccccc1 | 3.7
CCOC(=O)CS/C(Nc1ccccc1C(F)(F)F)=C(/C#N)C(=O)OCC | -0.32
O=C1CC(Cc2ccc(Cl)cc2)C(=O)N1c1ccccn1 (centres undefined) | -0.83
CCC(C)NC(=O)c1nn2c(c1Cl)NC(c1ccc(Br)cc1)CC2C(F)(F)F (centres undefined) | -0.76
CCOc1cc(C2C(C(=O)OC3CCCCC3)=C(C)NC3=C2C(=O)CC(C)(C)C3)ccc1OC(C)=O (centres undefined) | 5.4*
CCCc1cc2c(=O)c(-c3ccc4c(c3)OCCO4)coc2cc1O | 0.45
SMILES | Dicer inh
Cn1c2c(c(=O)[nH]c1=O)C(c1cccc(F)c1)C1=C(N2)c2ccccc2C1=O (centres undefined) | 0.01
O=C(c1cc2ccccc2s1)N1CCOCC1 | 3.2*
Cc1ccc(S(=O)(=O)NC(=O)Oc2ccc(Oc3ccc(C(F)(F)F)cn3)cc2)cc1 | -0.86
N#C/C=C/c1cn(Cc2ccccc2)c2ccc([N+](=O)[O-])cc12 | 1.3
Cn1c(=O)c2c(ncn2CC(=O)Nc2ccc(F)cc2F)n(C)c1=O | 0.42
CC(=O)CSc1nc(SCC(C)=O)c2c3c(sc2n1)CCC3 | -0.68
O=C(c1nn2c(c1Cl)NC(c1ccccc1)CC2C(F)(F)F)N1CCCCC1 (centres undefined) | 5.6*
Cn1c(N2CCOCC2)nc2c1c(=O)n(Cc1ccc(F)cc1)c(=O)n2C | 0.06
Cc1nn(-c2ccccc2)cc1C=C1C(=O)N(C)C(=O)N(C)C1=O | -1.4
Cc1cc(C)c(C(=O)CC2(O)C(=O)N(C)c3ccccc32)c(C)c1 (centres undefined) | -0.57
Cc1ccc(C2CC(C(F)(F)F)n3ncc(C(=O)N(C)C4CCCCC4)c3N2)cc1 (centres undefined) | -0.05
COc1cccc(-c2nc(-c3ccccc3)no2)c1OC | -0.58
CCOC(OCC)c1ccc(/C=C(\C#N)S(=O)(=O)c2ccccn2)cc1 | -1.3
CCOC(=O)Cc1csc2nc(=O)c3c(C)c(C)sc3n12 | 0.86
COc1ccc(S(=O)(=O)N2CCSC2c2cc(OC)ccc2OC)cc1 (centres undefined) | 3.7*
CCOc1cc(C(Nc2ccccn2)c2ccc3cccnc3c2O)ccc1O (centres undefined) | 11
O=C1NC(c2ccccc2OCc2ccccc2)Nc2sc3c(c21)CCCC3 (centres undefined) | 4.3
COc1ccc(OCc2nnc(NC(=O)Nc3ccc(F)cc3)s2)cc1 | 1.9
Cc1ccc(CN2CCN(C3CCCC(C)C3)CC2)cc1 (centres undefined) | 2.4
CC(C)c1ccc(C2Oc3ccccc3C=C2[N+](=O)[O-])cc1 (centres undefined) | 0.94
CC1CCC2C(=O)N(c3ccc(C(=O)OC(C)C(=O)c4ccccc4)cc3)C(=O)C2C1 (centres undefined) | 3.1*
O=C(O)CCC(=O)NCc1ccccn1 | 0.01
Nc1ccc2nc(-c3ccc(-c4nc5ccc(N)cc5[nH]4)cc3)[nH]c2c1 | 0.33
Cc1nn(C)cc1/C=N/Nc1ncnc2c1cnn2C | 0.27
Cc1onc(-c2c(Cl)cccc2Cl)c1C(=O)n1ccc(-c2cccs2)n1 | 0.19
SMILES | Dicer inh
Cc1cc(C)c2cc(C(=O)Nc3ccc(Br)c(C)n3)[nH]c2c1 | -3.1
CCOC(=O)C1=C(C)NC2=C(C(=O)CC(c3ccccc3)C2)C1c1ccccc1Cl (centres undefined) | 3.7*
Cc1cc2n(n1)C(c1ccccc1O)Nc1ccccc1-2 (centres undefined) | 0.37
O=C(O)COc1ccc2oc3c(c2c1)CCCC3 | 0.97
COc1ccc(OCC(O)Cn2c(C)[n+](C)c3ccccc32)cc1 (centres undefined) | 3.8*
COc1ccc(CCNC(=O)NC(C)(C)C)cc1OC | 1.2
CN1C(=O)C2(/C(=C(/O)c3ccccc3)C(=O)C(=O)N2CCCN2CCOCC2)c2ccccc21 (centres undefined) | 5.3*
Cc1ccc(-n2c(=O)[nH]c3c(oc4nc(-c5ccccc5)cc(-c5ccccc5)c43)c2=O)cc1 | 2.2
CC12CN(S(=O)(=O)c3ccccc3)CC(C)(CN(S(=O)(=O)c3ccccc3)C1)C2=O | 1.1
CC1=CC(=O)C(CCCC2=CC(=O)C=CC2=O)=CC1=O | -0.25
O=c1oc(-c2ccc([N+](=O)[O-])cc2)nc2c(Br)cc(Br)cc12 | -0.9
O=C1C2ON(c3ccccc3)C(c3ccncc3)C2C(=O)N1c1cccc(Cl)c1 (centres undefined) | 0.39
Cc1ccnc(NS(=O)(=O)c2ccc(Br)cc2)c1 | 2.6
CC(=O)/C=C(/NCCN/C(=C/C(C)=O)c1ccccc1)c1ccccc1 | 1.5
CNC(=O)NNC(=O)c1ccc(C(C)(C)C)cc1 | -2.4
O=C1c2cccc3cccc(c23)C(=O)N1Nc1ccccc1 | 0.66
Cc1nnc(Sc2ncc([N+](=O)[O-])s2)n1-c1ccc(OCc2ccccc2)cc1 | -0.49
Cc1ccnc(NS(=O)(=O)c2ccc(N3C(=O)C4CCCCC4C3=O)cc2)n1 (centres undefined) | 8.1*
CCCS(=O)(=O)c1c(S(=O)(=O)CCC)c2ccccn2c1C(=O)c1ccc(F)cc1 | 5*
CCC(=O)N1c2cc(Cl)ccc2-n2c(nn(C(=O)CC)c2=O)N1C(=O)CC | -1.2
Nc1nonc1-c1nc2ccccc2n1CC(=O)N1CCN(c2ccc(F)cc2)CC1 | 3.4*
COc1ccc(C(=O)CC(=O)c2ccc(C(C)(C)C)cc2)cc1 | -0.14
Nc1nc2ccccc2n1CCOc1ccc(Br)cc1 | 2.5
CCOc1cc(O)c(-c2n[nH]c(C)c2Oc2ccccc2)cc1CC | 2.4
Cc1ccc(C(=O)Nc2cnc3sc4ccccc4n3c2=O)cc1 | -0.84
SMILES | Dicer inh
O=C(Nc1ccc(OC(F)(F)F)cc1)N1CCN(c2ccc([N+](=O)[O-])cn2)CC1 | -0.92
O=C(COc1ccc(Cl)cc1)N(Cc1cccs1)C1CCS(=O)(=O)C1 (centres undefined) | 0.47
Cc1ccc(OCCSc2nc3ccccc3n2CCO)cc1 | -0.89
Cc1ccc2nc(NC3=NCN(Cc4ccc5c(c4)OCO5)CN3)nc(C)c2c1 | 0.55
O=C1c2oc3ccc(F)cc3c(=O)c2C(c2ccc(O)cc2)N1CCCN1CCOCC1 (centres undefined) | 2.1
CCOC(=O)c1oc2nc(-c3ccccc3)cc(C)c2c1NC(=O)Nc1ccc(Cl)cc1 | -1.5

High-throughput results: PubChem, Center for Chemical Genomics, University of Michigan
